# Screening data from PubChem.
# In the library only some 1.7% were active in any assay of this set; here they are far more common.
# BJeLR viability = BJeLR cell viability loss. BJeLR (HRASV12) viability, CellTiter-Glo ATP luminescence, 48 h. inhibition, % (concentration not given with the values). 300,000 tested, 0.17% active. AID 1554; in the data active = inhibition above about 50%
# PfHsp40 rescue = compounds rescuing yeast from Plasmodium falciparum HSP40 toxicity. S. cerevisiae expressing PfHsp40, growth rescue, ATP luminescence. AID 504582. 340,000 tested, 0.68% active. growth rescue, % at 12.5 µM; in the data active = growth rescue above about 28%, passing the limit was not always enough;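 note: yeast W303a lacking pdr1 and pdr3 grown in galactose medium; growth measured after three days at 30 °C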
# PrPC TRFRET = inhibitors of human cell surface prion protein PrPC | inhibition, % at 13.8 µM | TR-FRET read-out | 370,000 tested, 0.43% active | P04156 | AID 720596; in the data active = inhibition above about 24%; note: 0% = median of the test wells and 100% = reference compound wells
# PrP 5UTR inh = suppresses PrP 5' UTR mRNA reporter expression; cell-based PrP 5' UTR mRNA reporter, plate reader; inhibition, % (concentration not given with the values); 340,000 tested, 0.35% active; AID 488862; in the data active = inhibition above about 52%; note: 0 = median of the neutral control wells
# Y pestis TopoI = blocks Yersinia pestis topoisomerase I activity; activity, % at 10 µM; 360,000 tested, 0.064% active; Y. pestis Topo-I cleavage product accumulation, plate reader; in the data active = activity above about 50%, passing the limit was not always enough
# SSB-PriA inh = inhibitors of Klebsiella pneumoniae PriA binding to SSB C-terminal tail. AlphaScreen SSBct-PriA binding, biotinylated peptide. inhibition, % at 33 µM. 430,000 tested, 0.6% active. AID 1272365; in the data active = inhibition mostly above about 37%, no sharp cut-off; inactive = mostly below about 20%;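 note: plate controls were negative control peptide for no effect and reference peptide for full effect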
# PrPC TRFRET cf = cell surface PrPC inhibition, TR-FRET confirmation; shares compounds with PrPC TRFRET; cell surface PrPC level; inhibition, % at 13.8 µM; 1,500 tested, 65% active; in the data active = inhibition above about 25%
# LD9 cytotox = kills or reduces viability of LD9 cells in PrPc counter-screen | shares compounds with PrPC TRFRET | LD9 cells cytotoxicity, luminescence viability | inhibition, % at 13.8 µM | 1,500 tested, 29% active | AID 743201; in the data active = inhibition above about 9.5%
# Numbers without * were called inactive; i = inactive; nt = no result given.
SMILES,BJeLR viability,PfHsp40 rescue,PrPC TRFRET,PrP 5UTR inh,Y pestis TopoI,SSB-PriA inh,PrPC TRFRET cf,LD9 cytotox
CCOC(=O)C(C)Sc1nc(-c2ccco2)cc(C(F)(F)F)c1C#N (stereo not given),3,1,33*,0,-4,3,49*,-1
Cc1ccc2c(Cl)c(C(=O)NCC3CCCO3)sc2c1 (stereo not given),1,0,25*,-41,24,-9,37*,1
CC1CCC2(CC1)C(Nc1cccc(Cl)c1)=NC(=S)N2CC#N (stereo not given),-9,0,36*,-9,1,8,39*,-7
CCc1cc2c(=O)c(-c3ccc4c(c3)OCCO4)c(C)oc2cc1OS(C)(=O)=O,-5,-1,31*,-23,23,-7,40*,5
O=c1c(Br)c(Br)cnn1-c1ccccc1,nt,2,33*,-7,-9,0,80*,98*
COc1ccc(-c2c(C)nn3c(Nc4ccc(F)cc4)cc(C)nc23)cc1OC,nt,nt,nt,nt,nt,9,nt,nt
O=C(N/N=C/c1ccc(O)cc1)c1ccc(COc2cc(Cl)ccc2Cl)o1,-14,0,27*,-15,2,nt,30*,-1
CCC(Sc1nc(-c2ccccc2)c(C#N)c(=O)[nH]1)C(=O)Nc1nnc(C)s1 (stereo not given),16,-1,28*,-18,11,-11,48*,-6
Cc1cccc(NC(=O)NCC(c2ccc(F)cc2)N2CCOCC2)c1 (stereo not given),nt,nt,nt,nt,nt,-3,nt,nt
CCCCCCCCCCSCc1ccc(O)c2ncccc12,nt,nt,nt,nt,nt,57,nt,nt
COc1cccc2sc(Nc3nc(-c4ccc(Cl)s4)cs3)nc12,nt,nt,nt,nt,nt,26,nt,nt
CC(C)c1nnc(C2CCN(Cc3ccccn3)CC2)o1,nt,nt,nt,nt,nt,-13,nt,nt
COc1ccc(S(=O)(=O)Nc2ccc(C)cc2)cc1N(C)S(=O)(=O)c1ccc(Cl)cc1,-10,2,25*,-29,16,16,16,3
COc1ccc(-c2cc(C(=O)NN=C/C(C)=C/c3ccccc3)[nH]n2)cc1,nt,nt,25*,nt,nt,nt,20,-2
CC(C)(C)c1nc2sc3c(c2c(=O)o1)CCCC3,-3,4,-4,-13,7,-7,nt,nt
O=C1C=CC2C3C(=O)N(c4ccccc4)C(=O)C3C1N2Cc1ccccc1 (stereo not given),nt,-2,49*,-15,3,-20,4,99*
C=C(CCO)C1=CCN(S(=O)C(C)(C)C)[C@@H]1CCO (stereo not given in full),nt,0,-1,-17,1,-13,nt,nt
CCc1ccccc1NC(=O)c1cc(S(=O)(=O)N2CCc3ccccc32)cn1C,-4,0,9,-20,17,4,nt,nt
COc1ccc(/C=N/NC(=O)c2[nH]c3ccc(Br)cc3c2-c2ccccc2)c(C(=O)O)c1OC,-4,-1,7,-23,8,i,nt,nt
CCOc1cc(N2CCOCC2)c(OCC)cc1NC(=O)COC(=O)c1cc(C)cc(C)c1,4,2,-3,-10,2,-3,nt,nt
Cc1ccc(-c2cc(C(=O)N(C)Cc3cnn(C)c3C)c3cc(Br)ccc3n2)cc1,-10,2,75*,-5,-2,11,90*,4
Cc1cc(C)cc(NC(=O)[C@H](Cc2c[nH]c3ccccc23)NC(=O)[C@@H]2Cc3ccccc3CN2)c1,3,1,-7,-15,-6,11,nt,nt
CC(=O)c1sc(NC(=O)c2c(F)cccc2F)nc1-c1ccccc1,-8,7,25*,-35,-6,-20,21,-8
Cc1nc(-n2cccc2)sc1C(=O)N1CCN(c2cccc(Cl)c2)CC1,nt,nt,nt,nt,nt,6,nt,nt
CC(C)c1nc(SCC(=O)N2CC(=O)Nc3ccccc32)c2ccccc2n1,0,0,80*,-5,0,-7,104*,0
SMILES,BJeLR viability,PfHsp40 rescue,PrPC TRFRET,PrP 5UTR inh,Y pestis TopoI,SSB-PriA inh,PrPC TRFRET cf,LD9 cytotox
Cc1sc2ncnc(SCC(=O)NC(=O)c3cccn3C)c2c1C,0,9,31*,-2,-2,3,77*,-5
CC(C)CC(NC(=O)c1ccc(Cl)cc1)C(=O)OCC(=O)c1ccc2c(c1)NC(=O)CO2 (stereo not given),17,0,40*,2,3,-12,53*,84*
O=C(Nc1nc2ccc([N+](=O)[O-])cc2s1)c1ccccc1F,nt,nt,nt,nt,nt,4,nt,nt
CC(C)c1ccc(NC(=O)Cn2nc3c4cc(F)ccc4ncn3c2=O)cc1,nt,nt,nt,nt,nt,-8,nt,nt
O=C(c1csc2c1CCCC2)N1CCOCC1,nt,nt,nt,nt,nt,8,nt,nt
CCCN(C(=O)C(=O)Nc1ccc2nc3n(c(=O)c2c1)CCCCC3)c1ccc(OCC)cc1,-7,2,31*,-21,23,4,12,-2
O=S(=O)(Nc1ccc(Cc2ccncc2)cc1)c1ccc(Cl)c(Cl)c1,-3,4,31*,-2,-2,-6,32*,16*
O=C(NC1CC1)C1CCCN(C(=O)Nc2ccc(F)cc2)C1 (stereo not given),-7,2,31*,-15,3,-10,15,0
COC(=O)c1cc(C)sc1NC(=O)C1CC=CCC1C(=O)O (stereo not given),-7,0,35*,nt,-8,10,44*,-3
CC(=O)c1nnn(-c2nc(N)nc(N(c3ccccc3)c3ccccc3)n2)c1C,3,0,25*,-14,15,-5,91*,-7
CCOC(=O)C1=Nc2cccc3c(O)ccc1c23,nt,nt,-31,nt,nt,nt,nt,nt
CCC(=O)Nc1ccc(S(=O)(=O)NCC2CCN(Cc3cccs3)CC2)c(C)c1,nt,nt,nt,nt,nt,-8,nt,nt
CC(N)C(=O)NC1C2C(=C(O)CC(O)C2O)C(=O)OC1(C)C(Cl)Cl (stereo not given),nt,8,93*,22,0,-1,100*,26*
Cc1cccc(NC(=O)c2cc(S(=O)(=O)N3CCc4ccccc43)cn2C)c1C,0,2,44*,-13,7,-7,14,-7
Cc1nnc(NC(=O)c2cc(S(=O)(=O)N(C)C)ccc2N2CCCC2)s1,nt,-1,25*,-16,10,-10,24,-4
Cc1noc(C)c1COC(=O)Cc1ccc(Cl)cc1,2,-1,-1,-19,12,-22,nt,nt
CC1=CC(=NOS(=O)(=O)c2ccccc2)C(C(C)C)=CC1=O,nt,nt,nt,nt,nt,2,nt,nt
O=c1c2cn[nH]c2[nH]c(=S)n1-c1cccc2ccccc12,3,-1,40*,-23,-1,-7,46*,-6
